Consider 24 compounds from PubChem BioAssay (NCATS).

The target in experiment [1] is Glutathione peroxidase 1 (Homo sapiens) (UniProt P07203). Nature of the experiment: Primary qHTS Assay for Inhibitors of Recombinant Selenoprotein Glutathione Peroxidase 1 (GPX1) (AID 1845191). Further: nearly all actives have a fitted effect of over 65% in size. Further: potency means the concentration at half of the fitted maximal effect. On activity, negative = inhibition: on the % scale 0 is the no-effect control and ±100 the full control effect. An outline of the steps:
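GPX1 10 nM, GR 100 nM, GSH 1 mM, NADPH 0.5 mM, CHP 0.5 mM (final). 30-min cpd preincubation, RT. Ex340/Em450 read t=0, t=15 min.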
(Quantitative high-throughput screening tests each substance at several concentrations.)

The target of experiment [2] is Phospholipid hydroperoxide glutathione peroxidase GPX4 (Homo sapiens) (UniProt P36969). Put plainly: Primary qHTS Assay for Inhibitors of Recombinant Selenoprotein Glutathione Peroxidase 4 (GPX4) (AID 1845192). Further: nearly all actives have a fitted effect of over 65% in size. On activity change, negative = inhibition: series mostly up to about 50 µM; on the % scale 0 is the no-effect control and ±100 the full control effect. Put shortly:
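qHTS, GR-coupled: GPX4 200 nM + cpd 30 min RT → GSH 1 mM, NADPH 0.5 mM, GR 100 nM → CHP 0.5 mM start; fluor 340/450 at t0 and t15 min; no-enzyme wells as control.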

Experiment [3] deals with Luciferin 4-monooxygenase (Photinus pyralis) (UniProt P08659). Nature of the experiment: Primary firefly luciferase (FLuc) qHTS assay for identification of artifact compounds. (AID 1845220). Further: nearly all actives have a fitted effect of over 60% in size.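 On activity change, negative = inhibition: series mostly up to about 54 µM; plate controls were DMSO vehicle for no effect and no enzyme for full effect.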 An outline of the steps: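 Reaction readout was CCD-imaged luminescence, taken 5 min after adding 10 nM purified firefly enzyme to compound-treated wells holding 10 uM luciferin and ATP in pH 7.6 buffer.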

A number with no mark means an inactive call. Records with an inconclusive call do not appear. The source made the active and inactive calls. The call rests on the fitted dose curve; in most records, active means well fitted inhibition curve with a large enough effect; inconclusive means small, poorly fitted or top-dose-only effect; inactive means flat fitted curve, though single readings scatter.

Chain of Phospholipid hydroperoxide glutathione peroxidase GPX4 (Homo sapiens) (P36969 whole entry, looked up): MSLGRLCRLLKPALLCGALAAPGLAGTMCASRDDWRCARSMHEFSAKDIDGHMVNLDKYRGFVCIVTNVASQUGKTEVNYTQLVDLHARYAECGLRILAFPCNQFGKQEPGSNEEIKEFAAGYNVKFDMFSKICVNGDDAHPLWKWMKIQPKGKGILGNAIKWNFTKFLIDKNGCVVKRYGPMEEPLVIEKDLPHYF
Chain of Glutathione peroxidase 1 (Homo sapiens) (P07203 whole entry, looked up): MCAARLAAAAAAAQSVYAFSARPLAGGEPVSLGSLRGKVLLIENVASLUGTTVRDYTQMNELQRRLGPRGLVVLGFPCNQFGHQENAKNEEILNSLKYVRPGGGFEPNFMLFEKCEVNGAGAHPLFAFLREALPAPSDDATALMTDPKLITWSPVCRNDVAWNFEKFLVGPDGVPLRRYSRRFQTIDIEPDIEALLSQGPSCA

Consider `C[C@@H]1CC[C@]2(C)C3(C)CC[C@@]2(OC3=O)[C@@]12C[C@H](c1ccoc1)OC2=O`, for which the Potency entry in experiment [1], in experiment [2] and in experiment [3] was “inactive” in each case.
With `COc1cc(C(O)C(CO)Oc2ccc(CCCO[C@@H]3O[C@@H](C)[C@H](O)[C@@H](O)[C@H]3O)cc2OC)ccc1O` (some centres not stated), the Potency result in experiment [1], in experiment [2] and in experiment [3] was “inactive” throughout.
On to `CCc1cc2c(=O)c(-c3nc4ccccc4s3)coc2c(CN2CCCCC2)c1O`, for which the Potency in experiment [1] is 11.1 µM (active). Besides, the Potency result in experiment [2] and in experiment [3] was “inactive” each time.
Consider `COC(=O)C1=COC(O[C@@H]2O[C@H](CO)[C@@H](O)[C@H](O)[C@H]2O)/C(=C\COC(=O)c2ccc(OC3OC(CO)C(O)C(O)C3O)c(OC)c2)C1CC(=O)OCCc1ccc(O)cc1` (some centres not stated), for which the Potency result in experiment [1] and in experiment [2] was “inactive” throughout. In experiment [3], the outcome was “inactive [at 11.6 µM]”.
For `Cc1cccc(-c2[nH]c(CNc3ccccc3F)nc2-c2ccc3ncnn3c2)n1`, the Potency entry in experiment [1], in experiment [2] and in experiment [3] was “inactive” in each case.
`C[C@@H]1O[C@@H](O[C@H]2[C@H](O)[C@@H](O)[C@H](OC[C@H]3O[C@@H](OC(=O)[C@]45CCC(C)(C)C[C@H]4C4=CCC6[C@@]7(C)C[C@H](O)[C@H](O[C@@H]8O[C@H](CO)[C@@H](O)[C@H](O)[C@H]8O)[C@@](C)(C(=O)O)C7CC[C@@]6(C)[C@]4(C)CC5)[C@H](O[C@@H]4O[C@H](CO)[C@@H](O)[C@H](O)[C@H]4O)[C@@H](O)[C@@H]3O)O[C@@H]2CO)[C@H](O)[C@H](O)[C@H]1O` (some centres not stated): the outcome is “inactive [at 9.52 µM]” in experiment [1] and “inactive [at 11.6 µM]” in experiment [3]. The activity change, negative = inhibition in experiment [2] is 0.162% [at 9.73 µM].
For the compound `COC(=O)C1(Cc2ccc(O)cc2)OC(=O)C(OC)=C1c1ccc(O)cc1` (configuration not stated), the Potency entry in experiment [1], in experiment [2] and in experiment [3] was “inactive” throughout.
On to `OC[C@H]1O[C@@H](Oc2ccc(O)c3cccc(O)c23)[C@H](O)[C@@H](O)[C@@H]1O`, for which the Potency entry in experiment [1], in experiment [2] and in experiment [3] was “inactive” in each case.
On to `CC(=O)OC1C(O)CC(O[C@@H]2O[C@H](CO)[C@@H](O)[C@H](O)[C@H]2O)C2CCC3C(=O)OC(c4ccoc4)CC3(C)C21` (some centres not stated), for which the Potency result in experiment [1], in experiment [2] and in experiment [3] was “inactive” each time.
Regarding `CC(=O)O[C@H]1CC[C@@]2(CI)C(=CC[C@@H]3[C@@H]2CC[C@]2(C)[C@@H]([C@H](C)CCCC(C)C)CC[C@@H]32)C1`, the activity, negative = inhibition in experiment [1] was 1.81% [at 9.52 µM]. In addition, the activity change, negative = inhibition was 1.73% [at 9.73 µM] in experiment [2] and 3.6% [at 11.6 µM] in experiment [3].
With `COc1cc(C(=O)OC[C@H]2O[C@H](O[C@@]3(CO)O[C@@H](CO)[C@H](O)[C@H]3O)[C@H](O)[C@@H](O)[C@@H]2O)ccc1O`, the Potency result in experiment [1], in experiment [2] and in experiment [3] was “inactive” each time.
`O=C(Nc1cccnn1)N1CCC(=Cc2cccc(Oc3ccc(C(F)(F)F)cn3)c2)CC1`: the Potency result in experiment [1], in experiment [2] and in experiment [3] was “inactive” each time.
As for `CC1[C@@H](O)[C@@H](O)C2[C@]3(C)C(C[C@H]4OC(=O)[C@H](O)[C@]1(O)[C@@]24C)C(C)(O)C[C@H](O)[C@H]3O` (some centres not stated), the Potency result in experiment [1], in experiment [2] and in experiment [3] was “inactive” each time.
With `CC(/C=C/[C@]1(O)[C@@]2(C)CO[C@@]1(C)C[C@@H](O)C2)=C\C(=O)O[C@@H]1O[C@H](CO)[C@@H](O)[C@H](O)[C@H]1O`, the Potency result in experiment [1], in experiment [2] and in experiment [3] was “inactive” in each case.
With `NS(=O)(=O)NCCNc1nonc1C(=Nc1ccc(F)c(Br)c1)NO`, the Potency result in experiment [1], in experiment [2] and in experiment [3] was “inactive” in each case.
On to `CNC(=O)COC(=O)NCCC1CCN(c2cccc(C)n2)CC1`, for which the Potency result in experiment [1], in experiment [2] and in experiment [3] was “inactive” throughout.
On to `NC(Cc1c[nH]c2ccccc12)C(=O)NC(CCC(=O)O)C(=O)O` (configuration not stated), for which the Potency entry in experiment [1], in experiment [2] and in experiment [3] was “inactive” each time.
For the compound `CC(C)(O)C1=CCC23COC(C2)C(O)(C(=O)O)CCC13` (configuration not stated), the Potency entry in experiment [1], in experiment [2] and in experiment [3] was “inactive” each time.
With `CC(=O)c1c(C)cc(O)cc1O[C@@H]1O[C@H](CO)[C@@H](O)[C@H](O)[C@H]1O`, the Potency entry in experiment [1], in experiment [2] and in experiment [3] was “inactive” in each case.
As for `CC1(C)O[C@@]2(C)CC[C@@H]1C[C@@H]2OC1OC(CO)C(O)C(O)C1O` (some centres not stated), the Potency result in experiment [1], in experiment [2] and in experiment [3] was “inactive” in each case.
Turning to `CC(C)[C@H]1CCC(CO)=C[C@@H]1/C=C(\CO)C(=O)O`, the Potency entry in experiment [1], in experiment [2] and in experiment [3] was “inactive” each time.
Consider `C/C=C/C1=CC2=CC(=O)C(C)(O)C(OC(=O)c3c(C)cc(O)cc3O)C2CO1` (configuration not stated), for which the Potency entry in experiment [1], in experiment [2] and in experiment [3] was “inactive” throughout.
Regarding `C=C1C[C@]23C[C@H]1CC[C@H]2[C@@]12C=C[C@H](O)[C@@](C)(C(=O)O1)[C@H]2[C@@H]3C(=O)O`, the Potency entry in experiment [1], in experiment [2] and in experiment [3] was “inactive” each time.
Take `OC1COC(OCC2OC(OCCc3ccccc3)C(O)C(O)C2O)C(O)C1O` (configuration not stated): the Potency entry in experiment [1], in experiment [2] and in experiment [3] was “inactive” throughout.
